Test results from PubChem BioAssay (NCATS).
Records with an inconclusive call do not appear. Where a call stands in place of a potency, no number is given. Activity calls are given as the source filed them. Calls come from the whole dose curve; as a rule, active = well fitted inhibition curve with a large enough effect; inconclusive = small, poorly fitted or top-dose-only effect; inactive = flat fitted curve, though single readings scatter.

molecular target: Luciferin 4-monooxygenase (Photinus pyralis) (UniProt P08659); assay: Biochemical firefly luciferase enzyme assay for NPC (AID 624030); note: nearly all actives have a fitted effect of over 70% in size; details: purified P. pyralis luciferase, luminescence, 5 min; series mostly up to 58.6 µM
Outline: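 Counter-screen for direct inhibition of the luciferase enzyme by approved-drug library compounds, run at 10 nM enzyme in 50 mM Tris acetate (final). Luminescence was read within 5 min of enzyme-buffer addition and normalized to PTC124 versus DMSO (0%).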
Potency is the fitted concentration of half-maximal effect.

Sequence of Luciferin 4-monooxygenase (Photinus pyralis) (P08659 whole entry, looked up): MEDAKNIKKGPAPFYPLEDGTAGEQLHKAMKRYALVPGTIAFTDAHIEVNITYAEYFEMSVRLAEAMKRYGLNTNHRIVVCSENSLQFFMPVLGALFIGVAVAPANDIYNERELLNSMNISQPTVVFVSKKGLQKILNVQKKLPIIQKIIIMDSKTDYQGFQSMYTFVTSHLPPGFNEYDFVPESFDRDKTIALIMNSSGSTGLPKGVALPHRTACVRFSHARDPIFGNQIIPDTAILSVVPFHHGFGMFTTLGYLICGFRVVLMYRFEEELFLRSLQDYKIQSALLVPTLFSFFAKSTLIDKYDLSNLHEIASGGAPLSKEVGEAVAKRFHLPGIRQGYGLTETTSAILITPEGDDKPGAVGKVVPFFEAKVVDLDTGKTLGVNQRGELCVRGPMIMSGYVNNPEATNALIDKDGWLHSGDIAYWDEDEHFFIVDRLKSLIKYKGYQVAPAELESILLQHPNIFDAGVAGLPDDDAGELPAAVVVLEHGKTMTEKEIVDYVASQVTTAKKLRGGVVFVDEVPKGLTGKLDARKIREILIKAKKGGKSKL

| Compound | Potency |
| --- | --- |
| CC(NN)c1ccccc1 (stereo not given) | inactive |
| CN(CC1(C)CCCO1)S(=O)(=O)c1ccc(Cl)c(S(N)(=O)=O)c1 (stereo not given) | inactive |
| CN1CCC(N(Cc2cccs2)c2ccccc2)CC1 | inactive |
| CCNC(=O)NCCCOc1cccc(CN2CCCCC2)c1 | inactive |
| O=C(O)CCC(=O)OC[C@@H](NC(=O)C(Cl)Cl)[C@H](O)c1ccc([N+](=O)[O-])cc1 | inactive |
| O=C(OCC(COC(=O)c1cccnc1)(COC(=O)c1cccnc1)COC(=O)c1cccnc1)c1cccnc1 | inactive |
| OC(CCCN1CCCCC1)(c1ccccc1)c1ccccc1 | inactive |
| Cc1ccc(/C=N/n2c(-c3ccccc3)csc2=S)cc1 | inactive |
| N#C/C(=C1/SC[C@@H](c2ccc(Cl)cc2Cl)S1)n1ccnc1 | inactive |
| CC(=O)Nc1c(I)c(NC(C)=O)c(I)c(C(=O)O)c1I | inactive |
| CN1CCC(=C2c3ccccc3CCc3cccnc32)CC1 | inactive |
| CC(COc1ccccc1)NN (stereo not given) | inactive |
| Cc1cccc(N(C)C(=S)Oc2ccc3c(c2)CCC3)c1 | inactive |
| CCOC(=O)NNc1nncc2ccccc12 | inactive |
| CCOC(=O)c1ccc(NC(=O)CN2CCCCC2)cc1 | inactive |
| CC[N+]1(CC)CCC(=C(c2ccccc2)c2ccccc2)C1C (stereo not given) | inactive |
| CCOC(=O)NNc1ccc(N(CC)CC(C)O)nn1 (stereo not given) | inactive |
| Oc1ccc(CCNCCCCCCNCCc2ccccc2)cc1O | inactive |
| OCCc1ccccc1 | inactive |
| CCCN(CCC)C(=O)C(CCC(=O)OCCCN1CCN(CCOC(=O)Cc2c(C)n(C(=O)c3ccc(Cl)cc3)c3ccc(OC)cc23)CC1)NC(=O)c1ccccc1 (stereo not given) | inactive |

| Compound | Potency |
| --- | --- |
| O=C(CCC1CCN(Cc2ccccc2)CC1)c1ccc2c(c1)NCCCC2 | inactive |
| CC(=O)OCC[N+](C)(C)C | inactive |
| O=C1NC2CCCCN2C12CCN(CCCN1c3ccccc3CCc3ccc(Cl)cc31)CC2 (stereo not given) | inactive |
| CC(C(=O)O)c1ccc(/C=C2\CCCCC2=O)cc1 (stereo not given) | 16.1 µM (active) |
| CCCCNc1ccc(C(=O)OCCN(CC)CC)cc1 | inactive |
| CCC(C(=O)NC(=O)NC(C)=O)c1ccccc1 (stereo not given) | inactive |
| O=C(O)Cc1ccccc1Oc1ccc(Cl)cc1Cl | inactive |
| CN(C)CCOC1=Cc2ccccc2Sc2ccc(Cl)cc21 | inactive |
| CC(=O)Nc1ccc(S(=O)(=O)Nc2cc(C)on2)cc1 | inactive |
| CO/N=C(/C(=O)N[C@@H]1C(=O)N2C(C(=O)[O-])=C(C[n+]3ccn4ncccc43)CS[C@H]12)c1nsc(N)n1 | inactive |
| CC[N+](CC)(CC)CCOC(=O)C(C1CCCC1)C1CCCC1 | inactive |
| O=C(O)c1ccccc1S | inactive |
| O=C1CC[C@H](C(=O)N2CCCCC2)N1 | inactive |
| Cc1cc(O)c2c(O)c3c(O)cccc3cc2c1 | inactive |
| CN=C(N)NC(=O)Nc1c(C)cccc1C | inactive |
| CC(=O)OCC(=O)Nc1cc(C#N)cc(NC(=O)COC(C)=O)c1Cl | inactive |
| Cn1cc(S(C)=O)c(=O)c2ccc(F)cc21 (stereo not given) | inactive |
| CC(CCc1ccc2c(c1)OCO2)NN (stereo not given) | inactive |
| CCOC(=O)Cn1cccc1-c1nc(-c2ccc(OC)cc2)c(-c2ccc(OC)cc2)s1 | inactive |
| COC(=O)C1=C(C)NC(COC(N)=O)=C(C(=O)OC(C)C)C1c1cccc(Cl)c1Cl (stereo not given) | inactive |
